Results published in publication PMC5540273 (PLoS ONE, 2017).

system: MELK; conditions: concentration: 1 μM, replicates: in singlicate; n = 1
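Further: KINOMEscan kinase panel screen.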

Row | SMILES | %Inh [%]
1 | CN1CCN(Cc2ccc(NC(=O)Nc3ccc(N(C)c4ccnc(Nc5ccc(CS(C)(=O)=O)cc5)n4)cc3)cc2)CC1.Cl [GW827654] | 32
2 | COc1ccc(C)c(Nc2ccnc(Nc3ccc(-c4cnc[nH]4)cc3)n2)c1.Cl [GW784041] | 34
3 | Cc1ccc(NC(=O)c2ccnc(N3CCCCC3)c2)cc1-c1ccc(C(=O)NCC2CC2)cc1 [GW775610] | 0
4 | CC(C)NCC(Cc1ccccc1)NC(=O)c1cc(Br)c(-c2ccnc3[nH]ccc23)s1.Cl.Cl (stereo not shown) [GSK1383281] | 97.5
5 | N#Cc1cnc2cc(-c3cnc(CNCCN4CCOCC4)s3)ccc2c1Nc1ccc(Oc2ccccc2)cc1 [GW664114] | 15
6 | O=C1NC(=O)C(c2ccccc2Cl)=C1Nc1cccc(Cl)c1 [SB-342409] | 0
7 | COc1cc(Nc2ccnc3cc(-c4ccncc4)ccc23)cc(OC)c1OC.Cl [GW494610] | 18
8 | O=C(Nc1n[nH]c2nc(-c3cccc(O)c3)ccc12)C1CC1 [SB-711805] | 3
9 | COC(=O)Nc1nc2ccc(Oc3ccc(NC(=O)Nc4cc(C(F)(F)F)ccc4F)cc3)cc2[nH]1.Cl [GW654607] | 0
10 | Cc1ccc(O)cc1Nc1ccnc2ccc(C(C)(C)C)cc12 [GW856805] | 8
11 | O=C(Nc1n[nH]c2nc(-c3ccccc3)ccc12)C1CC1 [SB-708999] | 13
12 | Fc1cc(Cl)ccc1Nc1ccnc2cc(-c3ccc(CN4CCOCC4)o3)ccc12 [GW560109] | 0
13 | Cc1ccc(Nc2ccnc(Nc3ccc(C)c(F)c3)n2)cc1O.Cl [GW582868] | 0
14 | COc1ccc(NC(=O)c2ccoc2)cc1-c1ccc(C(=O)NCC2CC2)cc1 [GW810437] | 29
15 | Cn1cc(-c2cnc(N)c3c(-c4ccc5c(c4)CCN5C(=O)Cc4ccccc4)csc23)cn1 [GSK2593074] | 0
16 | Cc1ccc(NC(=O)c2ccc(Cl)c(Cl)c2)cc1-c1ccc(C(=O)Nc2ccncc2)cc1 [GSK1398460] | 0
17 | Cl.O=C(Nc1ccc(Oc2ccc3[nH]c(NC(=O)c4ccco4)nc3c2)cc1)Nc1cc(C(F)(F)F)ccc1F [GW683134] | 0
18 | Nc1ncc(-c2cn[nH]c2)c2scc(-c3ccc4c(c3)CCN4C(=O)Cc3ccccc3)c12 [GSK2593067] | 32
19 | O=C(O)C(F)(F)F.O=c1[nH]ccc2nc(N[C@@H]3CCNC3)nc(Nc3ccc4c(c3)S(=O)(=O)CC4)c12 [GSK2181306] | 92.2

Row | SMILES | %Inh [%]
20 | COc1ccc(C2=C(Nc3cccc(O)c3)C(=O)NC2=O)cc1 [SB-390766] | 99.4
21 | CSc1ccc(NC2=C(c3ccc(Cl)cc3)C(=O)NC2=O)cc1 [SB-317658] | 0
22 | Cc1cccc(Nc2nc(N[C@H]3CCCC[C@H]3N)ncc2C(N)=O)c1.Cl [GSK986310] | 0
23 | NCCC(NC(=O)c1cc(Br)c(-c2ccnc3[nH]ccc23)s1)c1ccccc1.O=C(O)C(F)(F)F.O=C(O)C(F)(F)F (stereo not shown) [GSK1307810] | 74
24 | CN(c1ccc(NC(=O)Nc2cccc(Cl)c2)cc1)c1ccnc(N)n1.Cl [GW830707] | 11
25 | Fc1cc(Cl)ccc1Nc1ccnc2cc(-c3ccc(CN4CCSCC4)o3)ccc12 [GW560106] | 0
26 | Cn1cc(-c2ccc3c(c2)CCN3C(=O)Cc2cc(F)cc(F)c2F)c2c(N)ncnc21 [GSK2634140] | 12
27 | CCn1cnc2c(NCc3ccccc3)ncnc21 [SKF-96418] | 0
28 | COC(=O)Nc1nc2ccc(Oc3ccc(CC(=O)Nc4cc(C(F)(F)F)ccc4F)cc3)cc2[nH]1 [GW680903] | 0
29 | Cl.Cl.NCC(NC(=O)c1cc(-c2cccnc2)c(-c2ccnc3[nH]ccc23)s1)c1ccccc1 (stereo not shown) [GSK1323434] | 20
30 | CN(c1ccc(NC(=O)N2CCN(CCCN3CCOCC3)CC2)cc1)c1ccnc(Nc2ccc(CS(C)(=O)=O)cc2)n1.Cl [GW830899] | 0
31 | COc1cccc(-c2nc(-c3ccccc3)[nH]c2-c2ccncc2)c1 [SB-610250] | 14
32 | Cl.Cl.NC(CNC(=O)c1cc(Br)c(-c2ccnc3[nH]ccc23)s1)c1ccccc1 (stereo not shown) [GSK1322949] | 74
33 | O=C(Nc1n[nH]c2cc(-c3cccs3)ccc12)C1CC1 [SB-731284] | 0
34 | CN(c1ccc2c(c1)nc(NCc1ccccc1)n2C)c1ccnc(Nc2ccc(CS(C)(=O)=O)cc2)n1.Cl [GW811603] | 17
35 | CCOc1nccc(-c2c(-c3ccc(F)cc3)ncn2C2CCNCC2)n1 [SB-249175] | 0
36 | CC(C)(C)c1ccc(C(=O)Nc2cn3cc(-n4ccnc4)ccc3n2)cc1 | 0
37 | CNc1nccc(-c2ccc3c(N)n[nH]c3c2)n1 [GSK2206003] | 61
